Screening results as filed in PubChem.
NF-kB neuron act: raises NF-kB expression in human neuronal cells; NF-kB reporter expression; stronger effect = higher value; actives 1.6% (n = 190,000); fold change at 12.5 µM; in the data active = fold change above about 3.3
ssDAF-12 act: activators of S. stercoralis DAF-12 nuclear receptor; actives 1% (n = 370,000); HEK293 ssDAF-12/GRIP1 lit1-tk-luc reporter, luminescence; % of 3 µM dafachronic acid response; activation, % at 6.8 µM;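 active = activation above the mean over all tested compounds plus 3 SD, cut at about 0.9% in these data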;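 note: 0% = DMSO-only wells and 100% = 3 µM delta7-dafachronic acid wells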
APP 5'UTR act: APP 5'UTR luciferase reporter activation. SH-SY5Y APP 5'UTR luciferase reporter, luminescence; zero percent = DMSO vehicle wells. activation, % at 2 µM. actives 1% (n = 190,000). AID 1276;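 active = activation above a set limit, based on mean plus 3 SD of controls, cut at about 140% in these data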
hcDAF12 agonist: activates DAF-12 receptor from parasite H. contortus; HEK293 hcDAF-12 lit1-tk-luc reporter, luminescence; 0% DMSO, 100% Δ7-dafachronic acid; activation, % at 6.8 µM; actives 1.4% (n = 370,000); AID 652067;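 active = activation above the mean of all tested compounds plus 3 SD, cut at about 5.5% in these data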;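 note: 100% = response to 3 µM Δ7-dafachronic acid high control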
hgDAF12 agonist: hgDAF-12 agonism, primary luciferase screen; actives 1.8% (n = 370,000); HEK293 GAL4-hgDAF12 UAS-luciferase reporter, agonist luminescence; normalized to butyrate control; activation, % at 6.8 µM;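 active = activation above a cutoff set at the mean of all screened compounds plus 3 SD, cut at about 10% in these data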;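 note: 0% = DMSO wells and 100% = sodium butyrate wells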
hgDAF12 ag: confirmation of H. glycines DAF-12 agonists. shares compounds with hgDAF12 agonist. HEK293 GAL4-hgDAF12 luciferase reporter, agonist mode; percent of butyrate response. activation, % at 6.8 µM. actives 80% (n = 3,300). AID 743050;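 active = mean activation over triplicate wells above the hit cutoff derived from the earlier primary screen, cut at about 11% in these data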;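 note: 0% = DMSO low control and 100% = 2 mM sodium butyrate high control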
LXR ag 2: activates human LXR-beta, counter-screen for DAF-12 agonists. 3,300 tested, under 10 active. AID 743051. activation, % at 6.8 µM. shares compounds with hgDAF12 agonist. HEK293 Gal4-LXR luciferase reporter, 24 h;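 active = mean activation of the triplicate above a set limit carried over from the primary screen, none filed active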
Target sequence (P55055 whole entry, looked up, the tested form may be a part): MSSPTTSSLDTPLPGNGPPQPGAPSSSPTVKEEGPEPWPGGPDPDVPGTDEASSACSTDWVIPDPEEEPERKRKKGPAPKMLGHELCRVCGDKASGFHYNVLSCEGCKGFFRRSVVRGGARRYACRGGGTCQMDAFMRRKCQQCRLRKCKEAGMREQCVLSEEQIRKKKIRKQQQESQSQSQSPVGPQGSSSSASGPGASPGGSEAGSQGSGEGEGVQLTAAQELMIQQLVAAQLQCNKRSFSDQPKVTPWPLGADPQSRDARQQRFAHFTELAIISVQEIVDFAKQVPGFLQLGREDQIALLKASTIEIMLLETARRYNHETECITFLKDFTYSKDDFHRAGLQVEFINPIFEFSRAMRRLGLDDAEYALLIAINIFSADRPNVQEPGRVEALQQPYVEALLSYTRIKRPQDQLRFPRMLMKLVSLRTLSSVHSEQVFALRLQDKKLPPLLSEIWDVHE
* marks the source's active call; other numbers are inactive results; / = not tested or not shown. A selection: hits, their analogues and other compounds. The true share with any hit is near 3.4%.

SMILES	NF-kB neuron act	ssDAF-12 act	APP 5'UTR act	hcDAF12 agonist	hgDAF12 agonist	hgDAF12 ag	LXR ag 2
COc1cc(NC(=O)CCc2ccccc2)nc(OC)n1	1.4	-1	12	2	1	/	/
O=C(c1cc(-c2ccccc2)on1)N1CCCC1	4.1*	1.3*	61	4	14*	15*	1
O=[N+]([O-])c1cccc(CSc2nc3ccccc3[nH]2)c1	1.1	-2	13	0	6	/	/
NC(=O)C1CCCN(C(=O)c2ccc(-c3cccc(Cl)c3Cl)o2)C1 (configuration not stated)	/	0	/	3	10	/	/
COc1cc(/C=N/NC(=O)CC2(C)OCCCO2)ccc1OCc1ccccc1	1.2	-1	4	1	3	/	/
CC(C)c1ccc(S(=O)(=O)N2CCN(CC(=O)c3ccc(O)c(O)c3)CC2)cc1	/	-1	/	0	1	/	/
O=C(c1ccccc1)c1cc2ccccc2o1	2.2	0	47	1	7	/	/
COC(=O)[C@@]12CCCCC=C1N(CCc1ccc(Cl)cc1)C(=O)[C@H]2CC(=O)NCCC(C)C	/	-1	/	-1	-2	/	/
Cc1ccc(N2CCN(C(=O)c3cn(CC4CCCCC4)nn3)C(C)C2)cc1 (configuration not stated)	/	1.0*	/	2	15*	13*	1
Cc1nc2cc(C(=O)N3CCN(C(=O)OCc4ccccc4)CC3)ccc2n1C1CCCC1	/	-2	/	-2	-2	/	/
NC(=NC(=O)/C=C/c1ccccc1Br)N(CC#Cc1ccccc1)CC#Cc1ccccc1	/	-1	/	-2	-1	/	/
Cc1ccc(-c2nnc(SCC(=O)Nc3ccc4c(c3)OCCO4)n2-c2ccc(C)cc2)cc1	/	-1	/	-2	4	/	/
Cc1ccc(/C=C/C2=NN(C)C(=O)CC2)cc1	4.5*	0	153*	3	14*	15*	1
O=C(Nc1ccc2c(c1)OCO2)Nc1ccccc1F	/	0	/	2	19*	15*	1
CC(=O)c1cccc(NC(=O)c2cnn3ccccc23)c1	3.4*	-1	/	5.8*	14*	12*	1
CN(c1ccccc1)S(=O)(=O)c1cccc(NC(=O)c2cc3ccccc3oc2=O)c1	/	1	/	5	16*	10	0
Cc1cc(C(=O)Nc2ccc3c(c2)OCCO3)ccc1[N+](=O)[O-]	/	1	/	5	18*	12*	1
CN(C)S(=O)(=O)c1cccc(C(=O)Nc2ccccc2)c1	1.3	-2	0	1	1	/	/
COc1cc(/C=N/O)ccc1OCc1ccccc1Cl	7.2*	0	186*	5	14*	16*	1
O=C(Nc1ccc2c(c1)OCCO2)NC12CC3CC(CC(C3)C1)C2	1.7	-1	90	4	14*	17*	1
Cc1nc(NC(=O)CSc2nnnn2C)sc1C	2	-1	4	0	8	/	/
Cc1ccccc1N1CC(=O)N(c2ccccc2C)CC1=O	1	-1	13	-2	-2	/	/
CC(C)CNC(=O)OCc1cn(Cc2ccccc2)nn1	/	-1	/	2	9	/	/
Cc1cccc(Cn2cc(COC(=O)NCCc3c[nH]c4ccccc34)nn2)c1	/	-1	/	-1	1	/	/
CC1CCN(C(=O)c2cc(-c3ccccc3O)on2)CC1	7.3*	1.1*	134	6.2*	24*	17*	1
SMILES	NF-kB neuron act	ssDAF-12 act	APP 5'UTR act	hcDAF12 agonist	hgDAF12 agonist	hgDAF12 ag	LXR ag 2
COc1cccc(C(=O)Nc2nc(-c3ccncc3)cs2)c1	1.1	-2	-3	-3	-3	/	/
CC(C)=CCC/C(C)=C/CNCC(=O)N1c2ccccc2[C@]2(C)C[C@@H]3C(=O)N(C/C=C(\C)CCC=C(C)C)CC(=O)N3[C@H]12	/	0	/	0	-1	/	/
N#CC1CC(c2ccccc2)Nc2cc(Cl)ccc2N1 (configuration not stated)	/	1	/	6.0*	20*	13*	0
CCc1ccc(CNC(=O)c2cc3c(C)nc4ccccc4c3o2)cc1	0.46	-2	-8	-4	-4	/	/
CCc1ccc(NC(=O)Nc2cccs2)cc1	3.8*	0	6	4	14*	18*	1
Cc1cccc(-n2ncc3c(N4CCCC4)ncnc32)c1	4.8*	1	138*	5	18*	16*	1
CC(OC(=O)c1cccc(S(=O)(=O)N2CCOCC2)c1)C(=O)NC1CCCCC1C (configuration not stated)	/	-1	/	0	18*	0	0
CC(C)Cc1ccc(/C=C/C(=O)NC2CC2)cc1	3.2	1	63	4	13*	12*	0
Cc1ccc(OCC(=O)N2CCCCCCC2)cc1C	/	-1	/	1	5	/	/
CN(CCc1ccccn1)S(=O)(=O)c1ccccc1F	/	0	8	0	0	/	/
COc1ccc(/C=N/NC(=S)Nc2ccccc2)cc1	2.2	-1	36	3	26*	15*	1
COc1ccc2c(CCN3C(=O)c4ccccc4C3=O)c(-c3c(CCN4C(=O)c5ccccc5C4=O)c4ccccc4n3C(=O)OC(C)(C)C)[nH]c2c1	/	-2	/	-1	-3	/	/
Cc1cc(Br)cn2c(Cc3ccccc3)c(C3CCCCC3)nc12	/	-1	/	2	2	/	/
O=[N+]([O-])c1ccc2nc(-c3ccccc3)[nH]c2c1	1.3	0	109	5	20*	18*	1
C/C(=C/c1[nH]c(N)[n+](CC2CC2)c1Cc1ccccc1)Cn1[nH]c(=O)n(-c2ccccc2)c1=O	/	-2	/	-2	-4	/	/
COc1ccc2nc(N(CCN(C)C)C(=O)c3ccc4ncsc4c3)sc2c1	/	0	/	6.0*	14*	19*	1
O=C(Nc1cccc(O)c1)c1ccc(C(F)(F)F)cc1	3.7*	0	91	4	14*	13*	1
COC(=O)c1sc(NC(=O)c2ccc(C)o2)nc1C	1.3	0	70	2	14*	10*	1
c1ccc(Cc2ccc(OCCn3cncn3)cc2)cc1	0.85	-1	1	-1	-1	/	/
Cc1c(C(=O)Nc2nc3ccccc3[nH]2)oc2ccc(Br)cc12	1.1	0	40	-1	4	/	/
Cc1cccc(C2NC(=O)c3ccccc3N2)c1 (configuration not stated)	/	0	/	2	16*	14*	0
Fc1ccc(/C=N/Nc2nccnc2Cl)cc1	/	0	/	4	14*	6	0
O=c1cc(-c2ccccc2)oc2cc(O)cc(O)c12	/	-1	/	0	15*	13*	1
CCCCSc1ncc(C(=O)OCC)c(N)n1	6.8*	1	164*	4	15*	11*	1
Cc1csc(NC(=O)c2ccc(Br)s2)n1	/	0	/	3	17*	13*	1
